In ChEMBL document CHEMBL4513216, “Probing the Open Global Health Chemical Diversity Library for Multistage-Active Starting Points for Next-Generation Antimalarials” (ACS Infect Dis, 2020):
Screen size: about 69,000 compounds; about 8,600 (12%) showed an effect of 50% or more. The sample as a whole holds a higher share of strong results than the screen did.

Test system: Plasmodium berghei
Test: Screen against P. berghei liver stage (PbLuc), transformed with Luciferase, at 10uM
Type: functional, HepG2
Details: tested at 10 uM

| SMILES | INHIBITION [%] |
| --- | --- |
| CCN(Cc1nonc1C)C(=O)c1cc(C(F)(F)F)nn1C | 29.9 |
| CN(C(=O)NCc1nccn1Cc1ccccc1)C1CC1 | 46.4 |
| O=C(NCc1nnc2n1CCC2)N1CCc2sccc2C1 | -8.11 |
| Cc1cccc(C(C(=O)NC(C)(C)CN2CCOCC2)N(C)C)c1 (stereo not given) | -17.8 |
| CCOc1ccc(C(=O)NC2CC2)cc1C | 57 |
| C1CCc2nnc(CNc3nc(C4CC4)nc4c3CCNCC4)n2CC1 | 3.06 |
| N#Cc1ccnc(N2CCN(CC(O)c3ccccc3)CC2)c1 (stereo not given) | -76.3 |
| CN(Cc1nnc(C2CC2)n1C)C1CCN(CCc2ccncc2)C1 (stereo not given) | -11.2 |
| O=C(CNC(=O)C1CC1)NCc1ccc(Cl)s1 | -56.4 |
| CCc1ncc(C(=O)N(CCOC)Cc2ccccc2F)cn1 | 41.5 |
| CC(OCC1CC1)C(=O)Nc1ncccc1I (stereo not given) | 50.4 |
| CCOCCN1Cc2ncn(C)c2C(COCC2CCOCC2)C1 (stereo not given) | 36.9 |
| CC(C)NC(=O)CC1COC2(CCN(Cc3cccs3)CC2)C1 (stereo not given) | 29.9 |
| COCC(=O)N1CCC2(COCc3cnc(N4CCOCC4)nc32)C1 (stereo not given) | 84.7 |
| COc1cccc(-c2ccc3nc(C4CCN(C(C)=O)CC4)nn3c2)c1 | 56.4 |
| Cc1cnc(C(=O)N2CCCC(n3cncn3)C2)cn1 (stereo not given) | 41.5 |
| CC(C)CC(=O)N1CCCC2(CC(C(=O)Nc3ccccc3)=NO2)C1 (stereo not given) | 3.58 |
| O=C1CCC2(CCC(NC3CCOC3)CC2)N1Cc1ccncc1 (stereo not given) | 3.81 |
| O=C(CN1CCN(CC(O)C2CC2)CC1)NCc1ccc(F)cc1 (stereo not given) | 1.58 |
| O=C(NCc1ccc(Cl)cc1Cl)NCC1(O)CCSC1 (stereo not given) | 31.2 |
| CCNc1ncc(C(=O)N[C@@H](C)[C@H](O)c2ccccc2)cn1 | 71.2 |
| O=C(c1ccoc1)N1CCn2cnc(COCC3CC3)c2C1 | 56.7 |

| SMILES | INHIBITION [%] |
| --- | --- |
| CC1CN(C(=O)c2ccc(=O)n(C)c2)c2ccccc2NC1=O (stereo not given) | -12.2 |
| O=C(N[C@H]1CCCC[C@@H]1O)c1ccc2nc(-c3ccccc3)[nH]c2c1 | -85.3 |
| Cc1nc(CN2CCCC2c2[nH]ncc2C(=O)N(C)C)cs1 (stereo not given) | 8.53 |
| Cc1ccc2cnn(CCC(=O)Nc3nc(C)c(C)s3)c2c1 | 30.8 |
| Cc1cc(N2CCN(Cc3ccnn3C)CC2)cc(C2CCCN2)n1 (stereo not given) | 37.45 |
| O=C(O)CCC(=O)Nc1nn(Cc2ccccc2Cl)cc1Cl | 19.3 |
| COCCN1CCC(NCc2cccnc2)C1 (stereo not given) | -27.3 |
| CN1CCC/C1=N\S(=O)(=O)c1ccc(NC(=O)c2ccco2)cc1 | -67.3 |
| CC(C(=O)N1CCCN(Cc2ccc(C#N)cc2)CC1)n1cncn1 (stereo not given) | 27.65 |
| CCc1noc(C)c1C(=O)N1CCC(c2[nH]ncc2S(C)(=O)=O)C1 (stereo not given) | 35.2 |
| CC(C)c1noc(CCC(=O)Nc2cc(C(F)(F)F)c[nH]c2=O)n1 | 41.5 |
| CN1CC[C@]2(CN(Cc3cccs3)C[C@H]2c2ccccc2)C1=O | 24.9 |
| CC(C)SCC(=O)N1CCc2c(nc(N(C)C)nc2N(C)C)C1 | 61.1 |
| CCc1nnc(Nc2cccc(C3CCN(C(=O)CN(C)C)CC3)n2)s1 | 22 |
| Cc1cccc(CN2CCCC3(CCC(=O)N3CCN(C)C)CC2)n1 (stereo not given) | -6.05 |
| O=C(NC1CC1)N1CCN(c2cnccn2)CC1 | -11.4 |
| CC(=O)NCCNC(=O)CN1CCCC(Cn2cncn2)C1 (stereo not given) | 29.7 |
| COC(=O)CN1CCCN(C(=O)CCOc2cccc(C)c2C)CC1 | 29.7 |
| CCc1nc(C2CCCN2C(=O)c2cnc3n[nH]c(C)c3c2)no1 (stereo not given) | 27 |
| Cc1ncsc1CCC(=O)N1CCn2cccc2C1c1cccnc1 (stereo not given) | 59.1 |
| CN(C)S(=O)(=O)N1C[C@H]2CC[C@@H](C1)N(C/C=C/c1ccc(F)cc1)C2 | 30.7 |
| NC(=O)c1cnn2c1NCC(CNC1(c3ccccc3)CCC1)C2 (stereo not given) | 33.7 |

| SMILES | INHIBITION [%] |
| --- | --- |
| CC(c1cccc(-c2ncccc2C#N)c1)N(C)C (stereo not given) | 19.3 |
| CC1=N[C@@]2(CC[C@@H]3CN(C(=O)Nc4ccc(F)cc4)C[C@@H]32)C(=O)N1C | 0.542 |
| Cc1cnc(C(=O)N[C@H]2CN(CCS(C)(=O)=O)C[C@@H]2C2CC2)cn1 | 53.9 |
| COc1ccc2c(c1)CN(Cc1ccco1)C(=O)CCN2 | 17.7 |
| O=C(NCc1cccs1)c1nc2c(o1)CN(CC1CC1)C2 | -31.4 |
| FC(F)(F)COc1cccc(-c2nc3c([nH]2)CCNC3)c1 | 36.6 |
| NC(=O)CN1CC[C@@]2(O)CCCC[C@H]2[C@@H]1c1ccc2c(c1)OCO2 | 17.6 |
| CCOCC(=O)N(C)Cc1nc(C(F)(F)F)cs1 | 9.52 |
| Cc1cncc(C(=O)N2CCCC(O)(CN(C)C)CC2)c1 (stereo not given) | -5.78 |
| Cc1nn2c(N3CCC(C(N)=O)CC3)cc(-c3ccccc3)nc2c1C | 61.3 |
| Cc1cc(C(=O)N2CCN(c3nc4c(C)cccc4s3)CC2)no1 | 24.7 |
| FC(F)(F)c1[nH]nc2c1CN(Cc1ccccc1)CC2 | 84.2 |
| Cn1ccnc1-c1cnn(CC(=O)Nc2ccnn2C)c1 | 62.4 |
| Cc1ncc2c(n1)CCCC2NC(=O)c1ccccc1C(=O)O (stereo not given) | 11.6 |
| CCc1nc(C2CCCN(C(=O)c3cc(C(C)C)[nH]n3)C2)no1 (stereo not given) | 21.6 |
| CN(C(=O)c1cc(F)ccc1F)[C@@H]1CC[C@@H](O)[C@@H]1O | 2.55 |
| Cc1nn(CC(C)C)c(N(C)C)c1CNCCCNS(C)(=O)=O | 42.1 |
| Cc1cc(C)n(CCCN(C)c2cc(N(C)C)ncn2)n1 | 28.2 |
| O=C(CN1CCOC(Cn2cncn2)C1)NC(C1CC1)C1CC1 (stereo not given) | 23.9 |
| Cc1cnn(CCC(=O)N2CCCC(c3ccn[nH]3)C2)c1 (stereo not given) | -19.4 |
| Cc1noc(C)c1CC(=O)N1CCc2sccc2C1 | 19.2 |
| COc1ccccc1CN1CCC2(CC1)CC(Oc1ccccn1)CO2 (stereo not given) | 14.2 |

| SMILES | INHIBITION [%] |
| --- | --- |
| O=C(Nc1nncs1)NC1CCN(Cc2ccccc2)C1 (stereo not given) | 12.433 |
| CCNC(=O)[C@@H]1C[C@@H](N)CN1C(=O)Cc1cc(C)ccc1C | 11.2 |
| CO[C@H]1CCN(S(=O)(=O)c2cccs2)[C@H]1Cc1cccnc1 | -5.05 |
| O=S(=O)(c1cccnc1)N1C[C@@H]2COC[C@]2(COCC2CC2)C1 | 65.1 |
| CC(CS(C)(=O)=O)N(C(=O)Nc1cc(F)ccc1Cl)C1CC1 (stereo not given) | 3.63 |
| CCn1c(CN(C)Cc2cnc(C)s2)nc2c(F)cccc21 | 37.8 |
| Nc1nccnc1CC1CCCN(Cc2ccnc3ccccc23)C1 (stereo not given) | 78.7 |
| CCNC(=O)C1CN(Cc2c(-c3cc(C)on3)nn(C)c2Cl)CCO1 (stereo not given) | 43 |
| CCOC(=O)C(C)Nc1cccc(COCc2ccco2)c1 (stereo not given) | 12.1 |
| CNc1ncc(CN(C)Cc2cc3n(n2)CCNC3)cn1 | -99.3 |
| COC(=O)[C@H](CSC)Nc1nc(C2CCCC2)nc2c1cnn2C | 52.6 |
| Cc1ccc(NC2CCN(C(=O)COCC(F)(F)F)CC2)nn1 | 53 |
| CNc1cccc(C2CCCN(C(=O)c3cscn3)C2)n1 (stereo not given) | 51.5 |
| CN1N=C(C(=O)N(Cc2ccco2)C2CC2)CCC1=O | 19 |
| CN(C)C(=O)CN1CCC2(CCCN(Cc3cccs3)C2)C1=O (stereo not given) | 8.6 |
| CCC(CC)NCC(C)Oc1cccnc1 (stereo not given) | 54.6 |
| COCCC(=O)N1CCCC(c2nc(O)cc(-c3ccncc3)n2)C1 (stereo not given) | 28 |
| CC1c2ncc(CN3CCN(C)CC3)n2CCN1Cc1ccccn1 (stereo not given) | 53 |
| CCn1nc(NC(=O)Cn2ccc(C(C)=O)n2)c2ccccc21 | 7.38 |
| COCC(=O)N1CCc2cccc(S(=O)(=O)N3CCOCC3)c2C1 | 33.9 |
| CN(C)C1COC2(CCN(C(=O)c3cccc(Cl)c3)CC2)C1 (stereo not given) | -9.74 |
| Cc1cccc(-n2cnc(Cl)c2CO)c1 | 28 |

| SMILES | INHIBITION [%] |
| --- | --- |
| NCC1[C@H]2CN(CCc3ccccc3)C[C@@H]12 (stereo not given in full) | 33.2 |
| CCCn1cc(-c2cc(C(=O)N(C)C)c3ccc(OC)cc3n2)cn1 | 29.85 |
| CC(C)N1CCC(Cc2cncc(-c3ccccc3C(=O)O)n2)C1 (stereo not given) | 15.9 |
| CC(C)CN1CC(O)CN(S(=O)(=O)c2ccccc2)CC1=O (stereo not given) | 10.1 |
| Cc1ccc(-c2nc(CNCC3CN(C)CCO3)co2)c(C)c1 (stereo not given) | 7.12 |
| Cc1cc(-c2cnc(N3CCCC(C)C3)nc2C(C)C)on1 (stereo not given) | 26.3 |
| Cc1ccc(CNC(=O)CN2CCN(CCO)CC2)s1 | 5.64 |
| CC(C)c1ncc2c(n1)CN(Cc1cccc3c1OCCO3)CC2 | 37.7 |
| c1ccc(Cc2noc(CN3CCCC3Cn3cccn3)n2)cc1 (stereo not given) | 1.78 |
| Cc1nccc(C(=O)N2CCCC(c3cc(C(F)(F)F)[nH]n3)C2)n1 (stereo not given) | 40 |
| Cc1ccc(N2N=C(C(N)=O)S(=O)(=O)c3cccnc32)cc1 | 41.5 |
| CCOCC1CN(CCc2ccccc2)Cc2c1cnn2C (stereo not given) | 50 |
| COc1ccnc(NC2CCN(CC(=O)Nc3ccccc3)CC2)n1 | 60.8 |
| COC1CCN(c2ccc(NC(=O)Cn3cccc3)cc2)CC1 | 14.2 |
| Cc1cccc(-c2nc(CNC3CCc4nc(C)nn4C3)no2)c1 (stereo not given) | 19.6 |
| CN1CCCC1CNC(=O)CCCOc1cccc(Br)c1 (stereo not given) | 9.383 |
| O=C(CCN1CCc2ccccc21)N1C[C@@H](O)[C@H](N2CCOCC2)C1 | -8.12 |
| COCCNC(=O)c1ccoc1CN1c2ccccc2CC1C (stereo not given) | 20.9 |
| COc1cccc(CN2CCCC3(CCN(C(=O)c4ccco4)C3)C2)c1 (stereo not given) | 69.1 |
| O=C(Nc1ccccc1)C1=NOC2(CCCNC2)C1 (stereo not given) | -4.02 |
| CNC(=O)N1CCc2cc(C(=O)N(C)C)c(NCC3CC3)nc2CC1 | -25 |
| CC(C)(C)CN1CCCC(c2nccnc2Nc2cnccn2)C1 (stereo not given) | 51.7 |
